The full list was thinned out, with hits kept by preference.
ClpP mod = qHTS Assay for Activators of ClpP; Potency, µM (series often up to 57.5 µM); ATP-dependent Clp protease proteolytic subunit (Bacillus subtilis (strain 168)), P80244; purified B. subtilis ClpP, FRET peptide cleavage, 20 min; actives 1.9% (n = 340,000); active = well fitted falling curve with a large enough effect; inconclusive = small, poorly fitted or top-dose-only effect; inactive = no such curve, though single readings can be large or run the other way; note: the source files actives as falling curves though it sought activators and does not explain the sign; nearly all actives have a fitted effect of over 65% in size
Target sequence (P80244 whole entry, looked up): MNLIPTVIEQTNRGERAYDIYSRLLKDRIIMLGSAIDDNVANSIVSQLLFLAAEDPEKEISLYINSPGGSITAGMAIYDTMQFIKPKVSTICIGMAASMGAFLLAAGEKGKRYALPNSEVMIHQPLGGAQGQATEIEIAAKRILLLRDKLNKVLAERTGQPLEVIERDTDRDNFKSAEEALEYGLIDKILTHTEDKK
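Purified B. subtilis ClpP, 10 microg/mL final in Tris/HCl pH8 with KCl, BSA, glycerol and Tween-20, cleaved an Abz/nitrotyrosine-quenched decapeptide. Fluorescence (ex 320, em 430) was read at 0 and 20 min at room temperature. Delta was normalized to 5.8 microM ADEP and DMSO/no-enzyme controls.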
Eya2 phos inh = inhibitors of human Eya2 phosphatase activity; O00167; recombinant Eya2, OMFP fluorescence dephosphorylation (OMFP is methylfluorescein phosphate); Potency, µM (top dose mostly 76.9 µM), actives largely listed as inhibitors; actives 0.006% (n = 330,000); AID 488837
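Eya2 (0.2 uM) preincubated 10 min at ambient with compound, then OMFP substrate added at 50 uM; 10 min reaction in 50 mM HEPES pH 7.5, 50 mM NaCl, 5 uM MgCl2, 0.05% BSA, 1 mM DTT. Fluorescence read at Ex 485/Em 525 nm.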
USP2a inh = USP2a (human) protease inhibition. O75604. USP2 core, Ub-CHOP2 coupled fluorogenic reporter, 485/531. Potency, µM (series often up to 38.3 µM), usual class: inhibitors. actives 0.01% (n = 330,000)
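USP2 core (10nM final) preincubated 30min RT with compound in 20mM Tris-HCl pH 8.0, 2mM CaCl2, 2mM beta-mercaptoethanol, 0.05% CHAPS; 25nM Ub-CHOP2 plus 25nM reporter substrate added, fluorescence (Ex485/Em531) read after 60min.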
GALK inh = blocks human galactokinase activity | Potency, µM (top dose mostly 57.5 µM), usual class: inhibitors | Purified GALK, Kinase-Glo residual ATP luminescence | actives 0.007% (n = 270,000)
Target sequence (P51570 whole entry, looked up): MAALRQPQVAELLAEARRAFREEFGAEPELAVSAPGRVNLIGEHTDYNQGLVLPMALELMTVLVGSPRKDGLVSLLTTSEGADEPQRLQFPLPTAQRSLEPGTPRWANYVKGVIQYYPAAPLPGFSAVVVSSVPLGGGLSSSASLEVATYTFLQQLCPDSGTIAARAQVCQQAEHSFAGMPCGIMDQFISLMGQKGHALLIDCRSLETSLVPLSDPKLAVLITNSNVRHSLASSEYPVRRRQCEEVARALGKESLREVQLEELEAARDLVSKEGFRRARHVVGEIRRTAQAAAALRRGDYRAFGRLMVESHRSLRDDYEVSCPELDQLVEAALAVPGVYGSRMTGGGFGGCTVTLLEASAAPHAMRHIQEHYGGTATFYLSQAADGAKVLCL
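Kinase-Glo Plus luminescence measured ATP left after a 1 h room-temperature reaction. The reaction used 5 nM GALK, 100 uM galactose and 35 uM ATP at pH 8.0 (20 mM HEPES, 5 mM MgCl2, 60 mM NaCl, 1 mM DTT, 0.01% BSA).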
Numbers stand for hits; n = inactive; u = inconclusive; x = no result shown; ! = not confirmed by another sample. Unless noted, calls come from the whole dose curve; as a rule, active = well fitted inhibition curve with a large enough effect; inconclusive = small, poorly fitted or top-dose-only effect, or effect the other way; inactive = flat fitted curve, though single readings scatter.

SMILES | ClpP mod | Eya2 phos inh | USP2a inh | GALK inh
CCN1CCN(C(=O)c2ccc(Cn3c(=O)[nH]c4cc(OC)c(OC)cc4c3=O)cc2)CC1 | 16µM | n | n | n
COc1cc2cc(CN(CCCO)S(=O)(=O)c3ccccc3)c(=O)[nH]c2cc1OC | 13µM | n | n | n
O=C1c2ccccc2NC2(CCCCC2)N1N=C1CCCCC1 | 17.8µM | n | n | n
Cc1ccccc1OCCSc1nc2ccc(NC(=O)c3cccc(F)c3)cc2s1 | 22µM | x | x | x
COc1ccc(-c2cc(C(=O)N(C)CC(=O)Nc3cccc(F)c3)c3ccccc3n2)cc1OC | n | x | x | x
CCNC(=O)CSc1nc2cc(S(=O)(=O)Nc3ccc(OC)cc3)ccc2o1 | n | n | n | n
COc1ccccc1/C=C/C(=O)OCCN1CCOCC1 | 25µM | n | n | n
O=C(Nc1ccc(-c2nnc(-c3ccco3)o2)cc1)C(c1ccccc1)c1ccccc1 | 28µM | n | n | n
O=C1[C@H]2C(c3ccccc3)=NN(c3ccccc3)[C@H]2C(=O)N1c1ccccc1 | n | n | n | n
O=C(CCN1C(=O)NC2(CCCC2)C1=O)Nc1ccc(Sc2ccc(Br)cc2)cc1 | n | x | x | x
CCN(CC)C(=O)Cn1c(=O)n(-c2ccc(Cl)cc2)c(=O)c2c3c(sc21)CCC3 | n | x | x | x
Cc1cccc(OCCOCCSc2ncccn2)c1 | n | n | n | n
Cc1c(NC(=O)c2cc(-c3ccccc3)nc3ccccc23)c(=O)n(-c2ccccc2)n1C | n | n | n | x
CCc1ccc(-n2nc(C)c3c(C(=O)Nc4cccc(C(F)(F)F)c4)cc(C)nc32)cc1 | 22µM | x | x | x
COc1ccc(NC(=O)C2CC(=O)N(c3ccc(C)cc3)C2)cc1S(=O)(=O)N1CCCCC1 (stereo not given) | n | x | x | x
COc1cc(C2C3C(=O)N(c4ccccc4)C(=O)C3ON2c2ccccc2)cc(OC)c1OC (stereo not given) | n | n | n | n
COc1cccc(NC(=O)CSc2ncnc3c2oc2ccccc23)c1 | n | n | n | n
Cc1nc(N)c(C#N)c(-c2ccccc2Cl)c1C | u | n | n | n
Cc1ccccc1NC(=O)NCC1CCCO1 (stereo not given) | 28µM | x | x | n
COc1cc2c(cc1OC)C1=NC(=O)CN1C(SCc1ccccc1C)=N2 | 18µM | n | n | n
COc1ccc(-c2nc(N3CCC(C)CC3)[nH]c(=O)c2C#N)cc1 | n | n | n | n
Cc1cc(C)c2c(=N)c3ccccc3n(CCCCCCCCn3c4ccccc4c(=N)c4c(C)cc(C)nc43)c2n1 | 32µM | x | x | x
O=C(Nc1c(Cl)cc(Cl)cc1-c1nc2ccccc2s1)c1ccc(Br)o1 | 25µM | n | n | n
COc1cc2c(cc1NC(=O)C(C)N1CCN(S(=O)(=O)c3ccccc3[N+](=O)[O-])CC1)oc1ccccc12 (stereo not given) | n | n | n | n
CCOC(=O)C1CCN(C(=O)COC(=O)CNS(=O)(=O)c2ccc(SC)c([N+](=O)[O-])c2)CC1 | n | x | x | x
SMILES | ClpP mod | Eya2 phos inh | USP2a inh | GALK inh
NS(=O)(=O)c1ccc(NS(=O)(=O)c2ccc(C3CNC(=O)C3)cc2)cc1 (stereo not given) | 28µM | u | n | n
COC(=O)c1[nH]c2ccc(Cl)cc2c1NC(=O)CCN1CCN(C2CCCCC2)CC1 | n | n | n | n
CC(=O)N1N=C(c2ccccc2)OC12CCCC2 | n | n | n | n
COc1ccccc1N1C(=O)C2CC=CC(C)C2C1=O (stereo not given) | 3.2µM | n | n | n
CCCCOc1ccc(C(=O)NCC(=O)NCc2ccncc2)cc1 | 31.6µM | n | n | x
Cc1ccccc1CNC(=O)c1cc2cccc3c2n1CC(C)S3 (stereo not given) | 40µM | x | x | x
CCC1(CC)C(=O)C(C)(C)C(=O)OC1c1cccs1 (stereo not given) | 28.2µM | n | n | n
Cc1cccc(-c2c3c(=O)n(C)c(=O)n(C)c3cn2CCO)c1 | 28µM | n | n | n
CCCCOc1ncnc2c1[nH]c1ccccc12 | 17.8µM | n | n | n
CCCOc1ccccc1C(=O)Nc1nc2c(s1)CCCC2 | n | x | x | x
COc1ccc2c(c1)-c1nc(NC(=O)c3ccccc3F)sc1CC2 | 35µM | x | x | x
Cc1ccc(C2Nc3ccc4ccccc4c3C3=C2C(=O)CC(C)(C)C3)o1 (stereo not given) | 14µM | n | n | n
COc1cc2c(cc1OC)C(C(=O)NCc1ccco1)C(c1cccs1)N(C)C2=O (stereo not given) | n | n | n | n
N#Cc1c(NCCCO)nc(-c2ccco2)c2c1CCCC2 | 28µM | n | n | n
O=C(Nc1ccc(/C=C/c2nc3ccccc3o2)cc1)c1ccc(F)cc1 | 3.2µM | n | n | n
COc1ccc(OC)c(C(c2nnnn2C2CCCC2)N2CCN(c3ccc(F)cc3)CC2)c1 (stereo not given) | n | n | n | n
O=C(O)c1[nH]c2ccccc2c1NS(=O)(=O)Cc1ccccc1 | 28µM | n | n | n
COc1ccc(-n2cc(C#N)c(=O)n(Cc3ccc(F)cc3)c2=O)cc1 | x | u | n | n
CCC(=O)Nc1c(S(=O)(=O)c2ccccc2)c2nc3ccccc3nc2n1C(C)c1ccccc1 (stereo not given) | 31.6µM | n | n | x
CC(C)[C@@H](N)C(=O)NC[C@H]1O[C@@H](n2cnc3c(=O)[nH]c(N)nc32)[C@H](O)[C@@H]1O | n | x | x | x
O=C(O)c1cc(C(F)(F)F)nc2c(C(F)(F)F)cccc12 | n | n | n | n
CN1CCN(C(=O)c2ccc(COc3ccc(Cl)cc3Cl)cc2)CC1 | n | n | n | n
CCOC(=O)COc1cccc2c(=O)n(CC(=O)NCCc3ccc(OC)c(OC)c3)ccc12 | x | n | n | x
CC(C)NC(=O)C(=O)NC1CCCCCC1 | n | n | n | n
CC(=O)Nc1ccc(C(=O)Nc2nc(-c3cccnc3)cs2)cc1 | 11µM | n | n | n
SMILES | ClpP mod | Eya2 phos inh | USP2a inh | GALK inh
Nc1c(S(=O)(=O)c2ccccc2)c2nc3ccccc3nc2n1/N=C/c1cccc(O)c1 | 10µM | n | n | n
C=CCn1c(SCC(=O)c2[nH]c(C)c(C(C)=O)c2C)nnc1-c1ccncc1 | 32µM | n | n | n
O=C(COC(=O)c1cccs1)Nc1nc(-c2ccccc2)cs1 | 31.6µM | n | n | n
COC(=O)c1ccc(C(=O)OC)c(NC(=O)CCC(=O)O)c1 | 28µM | n | n | n
COc1ccc(C2C3=C(CCCC3=O)Nc3n[nH]c(C)c32)cc1OC (stereo not given) | x | u | n | n
COc1ccc(NC(=O)c2ccc(OC(F)F)cc2)cc1Cl | 25µM | n | n | n
Cc1ccc(S(=O)(=O)c2nnn3c2nc(NCc2ccc4c(c2)OCO4)c2sccc23)cc1C | 20µM | x | x | x
Cc1cccc(C)c1Nc1c(-c2ccccc2F)nc2cccc(C)n12 | 31.6µM | x | x | x
COC(=O)C1=NN[C@H](C(=O)OC(C)(C)C)[C@H]1c1ccccc1 | 16µM | n | n | x
c1ccc(-c2nnc(-c3ccco3)o2)cc1 | 14µM | n | n | n
COc1cccc2c(=O)c(C/C=C(/C)Cl)c(C)[nH]c12 | 16µM | n | n | n
COc1ccc(NC(=O)COC(=O)COc2cccc3c2OC(C)(C)C3)cc1 | n | n | n | x
Cc1cccc(S(=O)(=O)c2c(N)n(/N=C/c3ccccc3)c3nc4ccccc4nc23)c1 | u | n | n | n
